This is an account of results in PubChem BioAssay (Tox21).

SMILES strings stand for the structures. Several values for one entry are separate records, joined by “and”; a condition that tells them apart may be missing. Identical values can stand only once. Inconclusive results are not listed. Some compounds were tested as several samples or in several runs, with calls that do not always agree. Activity calls are given as the source filed them. Unless noted, calls follow the shape of the dose curve; as a rule, active = well fitted curve in the direction sought with a large enough effect in the repeat runs; inconclusive = weak or mixed curves; inactive = no such curve, though single readings can be large; an effect the other way counts as inactive or inconclusive.

A short description of assay [1]: qHTS assay to identify small molecule antagonists of the retinoic acid receptor (RAR) signaling pathway (AID 1159552; also: nearly all actives have a fitted effect of over 50% in size; also: potency is read from the fitted curve at half-maximal effect). The method in brief:
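Test chemicals and DMSO controls were pin-transferred onto C3RL4 cells a day after seeding; retinol (1 uM final) followed at once. Luminescent reporter output was quantified after 6 hr of co-incubation and 30 min with detection reagent.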
On the technique in general: Quantitative high-throughput screening tests each substance at several concentrations.

Assay [2] in a line: qHTS assay to identify small molecule antagonists of the estrogen related receptor (ERR) signaling pathway from Tox21 library - cell viability counter screen (AID 1224834). Also: potency is read from the fitted curve at half-maximal effect; nearly all actives have a fitted effect of over 30% in size. The method in brief:
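Compounds in DMSO were pinned onto ERR cells that had been incubated for 6 h, and the plates were held at 37 C for 17.5 h. CellTiter-Fluor reagent was then added and fluorescence was measured after 30 min.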

Assay [3] concerns the target Luciferin 4-monooxygenase (Photinus pyralis) (UniProt P08659). In words: qHTS assay to identify small molecule inhibitors of firefly luciferase (AID 1224835). Also: nearly all actives have a fitted effect of over 25% in size. Also: potency is read from the fitted curve at half-maximal effect. Summed up:
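Inhibition of purified Photinus luciferase is measured by luminescence. Substrate levels (D-luciferin, ATP) sit at their KM values. Each compound is tested in a concentration series.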

Assay [4] in a line: qHTS assay to identify small molecule agonists of the constitutive androstane receptor (CAR) signaling pathway - cell viability counter screen (AID 1224836). Also: nearly all actives have a fitted effect of over 45% in size. Also: potency is read from the fitted curve at half-maximal effect. Summed up: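 23 h treatment, 37 C, 5% CO2. Cell line: HepG2 stably expressing hCAR with a CYP2B6-2.2kb construct. Co-treatment: PK11195, 0.75 uM final. Read-out: CellTiter-Fluor fluorescence intensity.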
Assay [5] can be described thus: qHTS assay to identify small molecule antagonists of the constitutive androstane receptor (CAR) signaling pathway - cell viability counter screen (AID 1224837). Also: nearly all actives have a fitted effect of over 45% in size. Also: potency is read from the fitted curve at half-maximal effect. The method in brief:
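Cells are seeded, rested 4 hr at 37 C/5% CO2, dosed with compound (15-point series) and 50 nM CITCO, incubated a further 23 hr, and then CellTiter-Fluor reagent is added before fluorescence is read. The line is HepG2 with stable hCAR and CYP2B6-2.2kb.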

In assay [6] the target is Nuclear receptor subfamily 1 group I member 3 (Homo sapiens) (UniProt Q14994). In words: qHTS assay to identify small molecule antagonists of the constitutive androstane receptor (CAR) signaling pathway (AID 1224838).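 Also: HepG2 cells stably expressing hCAR with CYP2B6 luciferase reporter stimulated by CITCO; nearly all actives have a fitted effect of over 40% in size.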 Also: potency is read from the fitted curve at half-maximal effect. Summed up:
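Luminescence from a CYP2B6-2.2kb promoter reporter in hCAR-expressing HepG2 cells reflects CAR signaling. Cells received compounds at 15 concentrations and 50 nM CITCO (final), then incubated 24 h at 37 C/5% CO2.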

For assay [7] the target is unchanged. In words: qHTS assay to identify small molecule agonists of the constitutive androstane receptor (CAR) signaling pathway (AID 1224839).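 Also: HepG2 cells stably carrying human CAR and a CYP2B6 luciferase reporter; series mostly up to about 92 µM; nearly all actives have a fitted effect of over 15% in size.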 Summed up:
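Compounds tested at 15 concentrations on HepG2 cells stably harbouring hCAR and CYP2B6-2.2kb reporter constructs, co-treated with PK11195 (0.75 uM final), 24 h at 37 C; luminescent reporter signal quantified.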

Assay [8] can be described thus: qHTS assay to identify small molecule antagonists of the estrogen related receptor signaling pathway with the pleiotropic PPARgamma coactivator (PGC) from Tox21 10K library - cell viability counter screen (AID 1224840; active = well fitted cell-killing curve with a large enough effect in the repeat runs, not every such curve was filed as active; also: nearly all actives have a fitted effect of over 40% in size; also: potency is read from the fitted curve at half-maximal effect). The method in brief:
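Cell viability is measured by CellTiter-Fluor fluorescence in PGC/ERR cells that receive compounds after a 6-hour attachment period and are then incubated 17.5 hours at 37 C.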

In assay [9] the target is Thyrotropin receptor (Homo sapiens) (UniProt P16473). In words: qHTS assay to identify small molecule agonists of the thyroid stimulating hormone receptor (TSHR) signaling pathway (AID 1224843; calls by dose curve; also: nearly all actives have a fitted effect of over 45% in size). The method in brief:
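Agonist activity read as cAMP rise via d2/cryptate HTRF competition, 1 h room-temperature detection, in HEK293 cells expressing TSHR. Fifteen-point titrations, each run in triplicate, with a 30 min room-temperature incubation beforehand.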

A short description of assay [10]: qHTS assay to identify small molecule agonists of the hypoxia (HIF-1) signaling pathway - cell viability counter screen (AID 1224844; calls by dose curve; also: nearly all actives have a fitted effect of over 50% in size; also: potency is read from the fitted curve at half-maximal effect). The method in brief: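 Viability counter screen: HRE-bla ME-180 cells plated 5 hrs before compound addition, treated 17 hrs at 37C and 5% CO2, then CellTiter-Glo added after the FRET reporter read; luminescence after 30 min.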
Assay [11] in a line: qHTS assay to identify small molecule agonists of H2AX (AID 1224845; active = well fitted activation curve with a large enough effect in the signal ratio in the repeat runs, not every such curve was filed as active; the % refers to the signal ratio; also: potency is read from the fitted curve at half-maximal effect). The method in brief: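 Phospho-H2AX Ser139 measured by HTRF (ex 320 nm; em 665 and 620 nm) after 24 hr antibody incubation. Compounds, 15 concentrations, 0.76% DMSO, were applied to CHO-K1 cells for 3hr at 37C before lysis.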
Assay [12] can be described thus: qHTS assay to identify small molecule antagonists of the estrogen related receptor signaling pathway with the pleiotropic PPARgamma coactivator (PGC) from Tox21 10K library (AID 1224841; call rule not given here; also: actives are mostly falling curves and most rising ones were filed inactive; nearly all actives have a fitted effect of over 50% in size; also: potency is read from the fitted curve at half-maximal effect). Summed up: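 Cells stably carrying the PGC/ERR reporter, seeded at 2,000 per well, received pin-transferred compounds 6 h post-plating. Exposure lasted 18 h at 37 C. Signal: One-Glo luminescence.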

Assay [13] is described as follows: qHTS assay to identify small molecule agonists of the estrogen related receptor signaling pathway with the pleiotropic PPARgamma coactivator (PGC) from Tox21 10K library (AID 1224842). Also: nearly all actives have a fitted effect of over 15% in size. Also: potency is read from the fitted curve at half-maximal effect. Summed up: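 Luminescence from One-Glo (30 min, room temperature) measured after PGC/ERR cells had 18 h at 37 C with pinned compound (23 nL in DMSO). Cells had been seeded at 2,000 per well and pre-incubated 6 h.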

Assay [14] can be described thus: qHTS assay to identify small molecule agonists of the retinoic acid receptor (RAR) signaling pathway (AID 1159553). The method in brief:
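Quantitative high-throughput format: the Tox21 10K library was tested on C3RL4 RARE-luciferase cells for 6 hr at 37 C and 5% CO2, with luminescence measured after a 30 min room-temperature reagent step.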

The nature of assay [15]: qHTS assay to identify small molecule antagonists of the estrogen related receptor (ERR) signaling pathway - cell viability counter screen (AID 1224818).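 Also: series mostly up to about 46 µM; viability measured after 17.5 h of compound exposure.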 Summed up: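 Quantitative high-throughput viability counter screen in ERR cells. Compounds (DMSO) incubated 17.5 h at 37 C; read-out was CellTiter-Fluor fluorescence.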
Assay [16] can be described thus: qHTS assay to identify small molecule antagonists of the estrogen related receptor (ERR) signaling pathway (AID 1224819; also: series mostly up to about 46 µM; nearly all actives have a fitted effect of over 50% in size). The method in brief: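 ERR reporter cell line (NTP) plated at 2,000 cells/well, settled 6 h at 37C/5% CO2, then exposed to LOPAC compounds for 18 h at 37C. One-Glo luciferase luminescence read after 30 min at room temperature.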
A short description of assay [17]: qHTS assay to identify small molecule agonists of the estrogen related receptor (ERR) signaling pathway (AID 1224820). Summed up:
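After 6 h plating (2,000 cells/well) and 18 h compound treatment at 37 C, ERR cells were lysed with One-Glo and luminescence read after 30 min at room temperature.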

In assay [18] the test system is estrogen-related receptor alpha (ERRalpha) with PGC-1alpha coactivator, human. In words: qHTS assay to identify small molecule antagonists of the estrogen related receptor signaling pathway with the pleiotropic PPARgamma coactivator (PGC) (AID 1224821; calls by dose curve). The method in brief: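 Luminescence from One-Glo luciferase reagent (30 min, room temperature) measured after 18 h compound treatment at 37 °C. Cells carry the PGC/ERR reporter and were seeded 6 h prior to dosing.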

The nature of assay [19]: qHTS assay to identify small molecule agonists of the estrogen related receptor signaling pathway with the pleiotropic PPARgamma coactivator (PGC) (AID 1224823). The method in brief: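 Luminescence from One-Glo reagent (30 min, room temperature) was read after 18 h compound treatment at 37 C of PGC/ERR cells plated 6 h beforehand; compounds delivered in DMSO by pin tool.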

Sequence of Luciferin 4-monooxygenase (Photinus pyralis) (P08659 whole entry, looked up): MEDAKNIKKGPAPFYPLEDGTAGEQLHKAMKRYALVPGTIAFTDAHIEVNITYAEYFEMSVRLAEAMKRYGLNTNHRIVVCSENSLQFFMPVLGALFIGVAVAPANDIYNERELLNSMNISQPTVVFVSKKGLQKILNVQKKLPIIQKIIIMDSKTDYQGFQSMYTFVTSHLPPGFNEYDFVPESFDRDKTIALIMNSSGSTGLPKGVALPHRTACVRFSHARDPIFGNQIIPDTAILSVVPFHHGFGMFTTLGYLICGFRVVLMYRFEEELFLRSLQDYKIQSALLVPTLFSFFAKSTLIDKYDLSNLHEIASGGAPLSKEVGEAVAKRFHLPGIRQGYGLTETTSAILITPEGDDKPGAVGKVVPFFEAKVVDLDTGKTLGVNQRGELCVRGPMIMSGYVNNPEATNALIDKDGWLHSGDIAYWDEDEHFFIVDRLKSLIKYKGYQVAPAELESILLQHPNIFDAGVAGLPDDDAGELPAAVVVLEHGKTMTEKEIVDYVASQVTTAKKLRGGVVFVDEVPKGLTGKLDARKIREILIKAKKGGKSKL
Sequence of Thyrotropin receptor (Homo sapiens) (P16473 whole entry, looked up): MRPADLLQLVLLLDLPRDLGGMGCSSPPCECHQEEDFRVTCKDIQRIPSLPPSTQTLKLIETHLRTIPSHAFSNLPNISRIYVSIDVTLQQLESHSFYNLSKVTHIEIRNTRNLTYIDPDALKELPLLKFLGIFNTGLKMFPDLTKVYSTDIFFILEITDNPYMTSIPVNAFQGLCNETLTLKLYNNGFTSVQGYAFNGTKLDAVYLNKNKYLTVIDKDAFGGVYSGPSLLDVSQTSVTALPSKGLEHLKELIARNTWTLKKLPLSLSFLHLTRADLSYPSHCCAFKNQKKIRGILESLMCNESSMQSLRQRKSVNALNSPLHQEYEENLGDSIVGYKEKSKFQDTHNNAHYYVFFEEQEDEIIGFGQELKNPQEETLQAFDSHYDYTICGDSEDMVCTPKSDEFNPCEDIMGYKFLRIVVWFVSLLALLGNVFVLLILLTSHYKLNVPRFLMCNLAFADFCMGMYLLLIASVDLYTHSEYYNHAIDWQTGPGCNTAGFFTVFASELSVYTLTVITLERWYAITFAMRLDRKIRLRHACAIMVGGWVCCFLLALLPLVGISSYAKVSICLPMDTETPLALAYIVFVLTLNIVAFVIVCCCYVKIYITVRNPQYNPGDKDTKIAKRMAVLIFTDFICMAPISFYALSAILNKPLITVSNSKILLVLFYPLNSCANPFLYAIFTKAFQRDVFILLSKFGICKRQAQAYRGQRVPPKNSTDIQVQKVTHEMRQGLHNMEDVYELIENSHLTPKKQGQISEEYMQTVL
Sequence of Nuclear receptor subfamily 1 group I member 3 (Homo sapiens) (Q14994 whole entry, looked up): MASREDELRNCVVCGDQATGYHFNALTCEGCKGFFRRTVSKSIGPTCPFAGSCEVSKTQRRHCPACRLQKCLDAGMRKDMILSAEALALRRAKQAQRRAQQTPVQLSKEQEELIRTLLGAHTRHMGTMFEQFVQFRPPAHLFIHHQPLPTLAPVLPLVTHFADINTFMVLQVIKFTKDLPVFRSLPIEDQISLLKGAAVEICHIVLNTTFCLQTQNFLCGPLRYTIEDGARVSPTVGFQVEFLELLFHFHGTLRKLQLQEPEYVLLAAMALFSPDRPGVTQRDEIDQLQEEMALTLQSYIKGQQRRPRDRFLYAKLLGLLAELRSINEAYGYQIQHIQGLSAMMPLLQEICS

As to `Clc1ccc(COC(Cn2ccnc2)c2ccc(Cl)cc2Cl)cc1` (stereo not drawn), the Potency was 50.8 µM (active) and 48.4 µM (active) and inactive in assay [1]; 45.3 µM (active) and 48.4 µM (active) and 26.6 µM (active) in assay [2]; 45.3 µM (active) and 54.3 µM (active) in assay [4]; 40.4 µM (active) and 43.1 µM (active) and 26.6 µM (active) in assay [5]; 54.3 µM (active) and 29.8 µM (active) in [6]; 50.8 µM (active) and 54.3 µM (active) in assay [8]. In assay [10], the Potency was 32.3 µM (active) and 34.5 µM (active) and inactive. For the same compound, the Potency result in assay [3], in assay [7] and in assay [9] was “inactive” throughout.
Regarding `NC(=O)c1ccc(N)nc1`, the Potency result in [3], in assay [4], in [5], in [6], in assay [8] and in assay [11] was “inactive” each time. For the same compound, the Potency in assay [10] was 15.5 µM (active).
Consider `CC(C)(C)C(O)/C(=C\c1ccc(Cl)cc1Cl)n1cncn1` (stereo not drawn), for which the Potency in assay [1] is 58.7 µM (active); in assay [4], 74 µM (active); in [8] it was 58.7 µM (active); in [12], 29.4 µM (active). Also, the Potency entry in assay [3], in assay [6], in assay [13] and in assay [10] was “inactive” each time.
`Nc1ccc(Cl)cc1C(=O)c1ccccc1`: the Potency result in [4], in [8], in [9], in assay [10] and in assay [11] was “inactive” in each case. Also, in assay [13], the Potency was 54.5 µM (active).
With `C=CC(=O)OCCCCOC(=O)C=C`, the Potency result in assay [3], in assay [7] and in [12] was “inactive” each time. Further, the Potency in assay [5] was 61.1 µM (active); in assay [8], 48.6 µM (active); in [13] it was 21.7 µM (active); in [11], 101 µM (active).
Regarding `Cc1cc(SCc2sc(-c3ccc(C(F)(F)F)c(F)c3)nc2C)ccc1OCC(=O)O`, the Potency entry in assay [1], in assay [14], in assay [4], in assay [5], in assay [6] and in [7] was “inactive” each time. Besides, the Potency entry in [8], in [12], in [13] and in [11] was “inactive” each time. For the same compound, the Potency in assay [3] was 44.8 µM (active); in assay [10], 12.3 µM (active).
Consider `CCCCCCCCCCCCCCCC[N+](C)(C)C`, for which the Potency in [2] is 23.5 µM (active) and 61.1 µM (active) and 18.8 µM (active); in assay [4], 54.5 µM (active); in assay [5], 54.5 µM (active); in assay [8], “inactive and 61.1 µM (active)”. For the same compound, the Potency result in [3], in [6], in assay [7] and in assay [10] was “inactive” each time.
`O=C(CCCN1CCC2(CC1)C(=O)NCN2c1ccccc1)c1ccc(F)cc1`: the Potency result in [14], in assay [16], in assay [18], in assay [3], in [7] and in assay [8] was “inactive” throughout. In addition, the Potency entry in assay [12], in assay [13], in assay [9] and in [11] was “inactive” in each case. Moreover, the outcome in assay [15], in [17] and in assay [19] was inactive. Besides, the Potency is 5.96 µM (active) in [4] and 3.35 µM (active) in assay [5].
